# Measured values from ChEMBL document CHEMBL1157539, “Thousands of chemical starting points for antimalarial lead identification” (Nature, 2010).
# System: HepG2
# Experiment: GSK_TCMDC: Percent inhibition of human HepG2 cell line. Test compounds present at 10uM.
# Assay type: functional
row,SMILES,Inhibition [%]
1,CNC(=O)c1cnc(Nc2ccc(OCC(O)CN(C)C)cc2)nc1Nc1cccc([N+](=O)[O-])c1.O=C(O)C(F)(F)F (stereo not given),52
2,O=C(/C=C/c1ccc(Cl)c(Cl)c1)NCCCCCN1CC[C@H](NC(=O)c2sc3ccccc3c2Cl)C1,26
3,COc1ccc2nccc(N3CCC(CCNCc4ccc5c(n4)NC(=O)CO5)CC3)c2c1.Cl,22
4,CCc1cn(CCS(C)(=O)=O)c2ccc(C(=O)N[C@@H](Cc3ccccc3)[C@H](O)CNC(C)(C)CCCC(C)C)cc12.O=CO,16
5,Cc1[nH]c2ccc(O)cc2c1C1CCN(CCCCCNC(=O)/C=C/c2ccc(Cl)c(Cl)c2)CC1,33
6,O=C(c1cccc(-c2noc(C(F)(F)F)n2)c1)N1CCN(c2ccncc2)CC1,14
7,O=C(O)C(F)(F)F.c1ccc(CN2CCC(NCc3ccccc3-c3ccc(CNCc4ccc5c(c4)OCO5)cc3)CC2)cc1,26
8,CC(C)C(=O)NC(c1cccs1)c1cc(Cl)c2cccnc2c1O (stereo not given),23
9,COc1cccc(Nc2nccc(NCC(O)c3ccc(C(F)(F)F)cc3)n2)c1 (stereo not given),14
10,COc1ccc(N2CCN(CCCCNC(=O)c3ccc(/C=C/c4ccc(Cl)c(Cl)c4)cc3)CC2)c(OC)c1,51
11,COc1cc(OC)cc(C(=O)N2CCOC(CCN3CCC(c4ccccc4)CC3)(c3ccc(Cl)c(Cl)c3)C2)c1 (stereo not given),13
12,COc1cc(C(=O)N2CCN(C(C)C)CC2)ccc1CN(C)CCCN1CCN(c2cccc(Cl)c2Cl)CC1.Cl,56
13,O=c1cc(NCCCNCc2cccc(I)c2)[nH]c2ccccc12,10
14,Cc1cc(C(=O)Nc2ccc(-c3ccccc3)cc2)no1,6
15,COc1ccnc(NCCCNCc2cn(S(=O)(=O)c3ccccc3)c3ccccc23)c1,57
16,O=C(Cc1c[nH]cn1)Nc1cccc(-c2ccc(-c3nc4cc(C(F)(F)F)ccc4[nH]3)cc2)c1,10
17,Cc1cccc2nc(-c3ccc(-c4ccc(CN5CCCC5CN)cc4)cc3)[nH]c12.O=C(O)C(F)(F)F (stereo not given),28
18,CC(=O)Nc1nc(C(=O)Nc2cccc(-c3cccc(-c4nc5ccccc5[nH]4)c3)c2)cs1,31

row,SMILES,Inhibition [%]
1,N=C(N)Nc1nc(-c2cccc(NC(=O)NCc3ccc(OC(F)(F)F)cc3)c2)cs1,0
2,Cc1nnc(-c2ccc3ccccc3c2)c2cn(-c3cccc([N+](=O)[O-])c3)nc12,29
3,Cn1nc(C(F)(F)F)c(-c2ccc(Br)cc2)c1NC(=O)Nc1ccc(F)cc1F,16
4,CCCN1CCN(c2ccccc2NS(=O)(=O)c2ccc(C(=O)Nc3ccc(Cl)cc3)cc2)CC1.O=C(O)C(F)(F)F,17
5,CC1CC(NCCCNc2cc(=O)c3ccccc3[nH]2)c2c1cc(Cl)c(Cl)c2Cl (stereo not given),1
6,O=C(Cc1ccc[n+]([O-])c1)Nc1cccc(-c2cccc(-c3nc4cc(C(F)(F)F)ccc4[nH]3)c2)c1,41
7,O=C(Nc1ccsc1C(=O)NC1CCCCC1)c1ccc(F)cc1,3
8,COC(=O)c1cccc(CNCc2ccc(-c3ccc(-c4nc5cccc(C)c5[nH]4)cc3)cc2)c1.O=C(O)C(F)(F)F,17
9,C[C@@H](CC1CCCCC1)NCc1cccc(NS(=O)(=O)c2ccc(O)c(-c3ccno3)c2)c1.Cl,0
10,CC(C)NCc1ccc(-c2ccc(-c3nc4cc(C(F)(F)F)ccc4[nH]3)s2)cc1.O=C(O)C(F)(F)F,30
11,O=C(/C=C/c1ccc(Cl)c(Cl)c1)NCC1CCN(Cc2ccc(O)cc2)CC1.O=C(O)C(F)(F)F,4
12,CC(=O)Nc1ccc(NC(=O)c2cc(-c3cc(Cl)ccc3O)n[nH]2)cc1,1
13,Cc1cc(NC(=O)Nc2ccc(C(C)(C)C)cc2)c2ccccc2n1,0
14,CCOc1cc(C(=O)NC2CCN(Cc3ccccc3)CC2)ccc1-c1nc2cc(Cl)c(F)cc2[nH]1,13
15,CCCN(Cc1nnc(-c2ccco2)o1)C(=O)C1CCN(c2ncc(C(F)(F)F)cc2Cl)CC1,19
16,CC(=O)NCCNc1nccc(N2CCc3ncnc(Nc4ccc(OCc5ccccn5)c(Cl)c4)c3C2)n1,0
17,CN(C)S(=O)(=O)c1ccc(N2C(=O)C3C(C2=O)C2(c4ccccc4)C(=O)C3(c3ccccc3)C(c3ccccc3)=C2c2ccccc2)cc1 (stereo not given),0
